The list is not random: actives were taken first. Their share in the collection is about 15%.
TDP1 cell noCPT: qHTS for Inhibitors of human tyrosyl-DNA phosphodiesterase 1 (TDP1): qHTS in cells in absence of CPT; Potency, µM (top dose mostly 46.2 µM), for inactives: at the highest dose activity change, negative = growth inhibition, hits mostly inhibitors; DT40 Tdp1-/- hTDP1 cells, no CPT, ATP luminescence, 48 h; 15% of 420,000 active; AID 686978, 2013; note: nearly all actives have a fitted effect of over 55% in size
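Compound effects on proliferation are scored in DT40 Tdp1-/-;hTDP1 cells in the absence of CPT. ATP levels (CellTiter-Glo luminescence) are recorded after a ≥48 hr, 37 °C incubation.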
RORg inh: blocks mouse ROR gamma transcriptional activity; P51450; Drosophila S2 Gal4-RORgamma UAS-luciferase reporter, 20 h; Potency, µM (titrated, usually from 53.6 µM), inactives show at the highest dose activity change, negative = inhibition, hits mostly inhibitors; 5.4% of 310,000 active; AID 2551; note: nearly all actives have a fitted effect of over 60% in size
Target sequence (P51450 whole entry, looked up, the tested form may be a part): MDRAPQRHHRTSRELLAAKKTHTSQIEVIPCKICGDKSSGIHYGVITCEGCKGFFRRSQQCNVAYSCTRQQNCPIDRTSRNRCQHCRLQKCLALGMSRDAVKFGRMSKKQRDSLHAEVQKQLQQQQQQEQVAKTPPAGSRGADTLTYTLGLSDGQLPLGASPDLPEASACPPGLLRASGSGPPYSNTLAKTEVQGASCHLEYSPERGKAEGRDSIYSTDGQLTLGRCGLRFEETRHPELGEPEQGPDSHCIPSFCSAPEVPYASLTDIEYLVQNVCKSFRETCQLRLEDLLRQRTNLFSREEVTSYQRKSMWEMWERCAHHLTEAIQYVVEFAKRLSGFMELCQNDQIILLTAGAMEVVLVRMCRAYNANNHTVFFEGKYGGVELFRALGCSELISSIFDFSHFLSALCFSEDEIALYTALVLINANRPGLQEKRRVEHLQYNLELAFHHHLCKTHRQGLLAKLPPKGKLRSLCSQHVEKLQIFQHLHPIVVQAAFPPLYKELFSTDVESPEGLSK
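ROR gamma transcriptional activity was tracked as Gal4-UAS luciferase output in stably transfected Drosophila Schneider cells, with compound added 1 hr before 700 uM copper sulfate induction and a 20 hr ambient-temperature incubation.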
12-LOX inh: inhibitors of human 12S-lipoxygenase ALOX12 | P18054 | purified 12hLO, xylenol orange hydroperoxide absorbance | Potency, µM (doses to about 108 µM), for inactives: at the highest dose activity change, negative = inhibition, actives largely listed as inhibitors | 1.1% of 580,000 active | AID 1671190
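Hydroperoxide product was detected by ferrous iron/xylenol orange as the 573 to 405 nm absorbance ratio. Arachidonic acid at 40 uM (final) was turned over for 30 min at room temperature by 150 nM human 12hLO, pH 7.0 Hepes buffer, after 15 min compound preincubation.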
DT40 TDP1 CPT: growth inhibition of DT40 Tdp1-/-;hTDP1 cells with camptothecin (screen for TDP1 inhibitors) | chicken DT40 Tdp1-/-;hTDP1 cells + 20 nM CPT, ATP luminescence, 48 h | 12% of 420,000 active | Potency, µM (highest dose often 46.2 µM), inactives show top-dose activity change, negative = growth inhibition, usual class: inhibitors | AID 686979; note: nearly all actives have a fitted effect of over 55% in size
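Cell growth measured by CellTiter-Glo luminescence after a minimum 48 h, 37 C compound exposure with 20 nM CPT in Tdp1-knockout DT40 cells stably expressing hTDP1, seeded 400/well; qHTS titration format.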
ELG1 repair inh: blocks ELG1-dependent DNA repair in HEK293T cells | HEK293T ELG1-luciferase reporter, luminescence, 16 h; DNA damage induced by 5-fluorouridine | Potency, µM (top dose mostly 46.1 µM), for the others: top-dose activity change, negative = inhibition, actives largely listed as inhibitors | 2.3% of 330,000 active | AID 504467; note: nearly all actives have a fitted effect of over 55% in size
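Cells (2,000 per well) received 5-fluorouridine plus test compound or DMSO and were incubated 16 hr at 37 °C, 5% CO2. Luciferase activity was read by luminescence 30 min after ONE-Glo addition; signal suppression marked inhibition of damage-induced ELG1 function.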
Gal4-VP16 FLuc: counter-screen for ROR gamma inhibitors: Gal4-VP16 reporter. Drosophila S2 Gal4-VP16 UAS-luciferase, luminescence, 20 h. Potency, µM (series often up to 53.6 µM), inactives show at the highest dose activity, negative = inhibition, actives largely listed as inhibitors. AID 2546. 3.5% of 310,000 active;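 note: Gal4-VP16 expression switched on by copper sulfate through the metallothionein promoter; nearly all actives have a fitted effect of over 50% in size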
Starred values were filed as active, the others as inactive; i = inactive; ? = inconclusive; . = not tested or not shown; [ ] = another dose, or the depositor's remark. Calls come from the whole dose curve; as a rule, active = well fitted curve in the direction sought with a large enough effect; inconclusive = small, poorly fitted or top-dose-only effect, or another doubt; inactive = no such curve, though single readings can be large; an effect the other way counts as inactive or inconclusive. % is set by controls: 0 for no effect and ±100 for the full control effect; potency is the fitted concentration of half-maximal effect.

SMILES	TDP1 cell noCPT	RORg inh	12-LOX inh	DT40 TDP1 CPT	ELG1 repair inh	Gal4-VP16 FLuc
O=C(c1cccc(OC(F)(F)F)c1)N1CCC(c2n[nH]c(=O)n2-c2ccccc2)CC1	.	.	0%	.	.	.
O=[N+]([O-])c1ccc(Cl)c(C[n+]2cccc3ccccc32)c1	18µM*	2%	-4%	21µM*	-14%	-6%
CC(C)Oc1ccc(C(=O)CCN2CCOCC2)cc1	3.7µM*	.	?	3.3µM*	.	.
CN(Cc1ccc(Cl)c(Cl)c1)C(C(=O)NC1CC1)c1ccccc1 (centres undefined)	.	.	30%	.	.	.
Fc1cccc(F)c1-c1csc(NCc2ccco2)n1	.	.	-4%	.	.	.
COc1ccc(-n2c(SCC(=O)Nc3ccccc3)nc(O)cc2=O)cc1	4%	21%	?	6%	?	2%
O=C(CSc1nc(=O)n(Cc2cccnc2)c2c1CCC2)N1CCCCC1	.	.	-24%	.	.	.
Cc1c(C(=O)Nc2ccc(F)cc2F)sc2nc3n(c(=O)c12)N=C(c1ccccc1)CS3	?	.	-14%	15µM*	.	.
CC1CCCC(NC(=O)c2ccc3c(=O)n(CC4CCCO4)c(=O)[nH]c3c2)C1C (centres undefined)	18µM*	7%	0%	?	?	1%
CN(C)CC(=O)N1c2ccccc2CCc2ccc(NC(=O)c3ccc(N)cc3)cc21	-4%	7.9µM*	13%	-3%	?	7.1µM*
C=CCn1c(SCC(=O)Nc2ccc(Br)cc2)nc(O)cc1=O	11%	.	3.2µM*	-11%	.	.
Cn1cccc1CNC(=S)Nc1ccccc1Cl	-21%	6.3µM*	-9%	-2%	11%	-7%
COC(=O)C1(Cc2cc(-c3ccc(OC)cc3OC)no2)CCN(C(=O)OC(C)(C)C)CC1	21µM*	29%	-3%	?	?	-1%
CCCNc1ccc(-c2nc(-c3ccccn3)no2)cc1[N+](=O)[O-]	-16%	.	-28%	-5%	.	.
O=C(Cc1ccc(Cl)cc1)N1CCC(c2n[nH]c(=O)n2Cc2ccc(F)cc2)CC1	.	.	14µM*	.	.	.
O=C(c1ccc2[nH]ccc2c1)N1CCC2(CC1)N=C(c1cccc(Br)c1)NO2	.	.	2%	.	.	.
O=C(N=Nc1c(O)[nH]c2ccccc12)c1ccco1	16µM*	?	2%	?	?	?
CC(O)(c1ccc(F)c(F)c1)c1nc(-c2cccc(C(F)(F)F)c2)cs1 (centres undefined)	?	.	?	18µM*	.	.
CCOC(=O)N1CCN(Cc2ccc3c(c2)CN(C(=O)c2cc(-c4ccccc4)no2)CCO3)CC1	23µM*	.	-1%	?	.	.
COc1ccc(Nc2nnc(-c3ccc(OCC(=O)N4CCCCC4)cc3)c3ccccc23)cc1	.	.	41%	.	.	.
COc1ccccc1NC(=O)C(C)N(c1ccccc1)S(C)(=O)=O (centres undefined)	.	.	7%	.	.	.
CC(C)[C@H](N)c1nnc(SCc2ccc(Cl)cc2)o1	-18%	?	-7%	-27%	-2%	-6%
Cc1ccc(-c2nc(-c3nc(-c4cccs4)cs3)sc2C)cc1	.	.	56%	.	.	.
CC(NC(=O)CCNC(=O)C1CCCC1)c1ccccc1 (centres undefined)	.	.	-9%	.	.	.
CCOc1ccc(S(=O)(=O)N2CCC(c3ccncc3)CC2)cc1	?	.	-26%	12µM*	.	.
SMILES	TDP1 cell noCPT	RORg inh	12-LOX inh	DT40 TDP1 CPT	ELG1 repair inh	Gal4-VP16 FLuc
Cc1ccc(NC(=O)CN2C(=O)NC(C)(c3ccc(Cl)cc3)C2=O)cc1S(=O)(=O)N1CCOCC1 (centres undefined)	18µM*	24%[10 µM]	-20%	21µM*	?	-2%
CN(C)C1=NC[C@H](Cc2ccccc2)N1CCCC1CCCCC1	6.5µM*	.	?	7.3µM*	4%	.
CCC1=NN2C(=N)/C(=C\c3ccc(OCCOc4ccccc4)c(OC)c3)C(=O)N=C2S1	.	0%[1.91 µM]	?	.	-5%	3%
O=C(Nc1nccs1)c1ncc(Cl)c(Cl)c1Cl	15µM*	7.9µM*	1%	21µM*	?	4µM*
O=C(NCc1ccccc1)N1CC(n2cc(C(=O)N3CCOCC3)nn2)C1	.	.	54%	.	.	.
COCC1CN(C(C)=O)CC12CCN(S(=O)(=O)c1cc(C)ccc1C)CC2 (centres undefined)	.	.	15%	.	.	.
COc1cc2nc(CN(C)CC(=O)Nc3ccc(F)cc3)[nH]c(=O)c2cc1OC	.	.	-39%	.	.	.
CCCOc1ccc(/C=C2/C(=O)ON=C2C)cc1Cl	?	-21%	5.6µM*	18µM*	14%	0%
CCc1ccccc1NC(=O)N1CCC(N2CCN(Cc3ccccn3)C(=O)C2=O)CC1	.	.	1%	.	.	.
